The panel holds about 79,000 compounds, 15% with a hit somewhere; the sample as a whole holds those more often. Unmarked numbers belong to inactive results. Active and inactive are the calls of the source. No stated cut-off is given here; in the data, active means growth inhibition above about 70%; inactive means the rest.
Tests used:
[1] = NCI Yeast Anticancer Drug Screen. Data for the rad50 strain (AID 155);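 further: 0% = growth of vehicle-only cultures of the same strain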; conditions: S. cerevisiae rad50 strain growth inhibition; at 50.0 µM; hits give high values
Method in brief: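 Readout: growth inhibition relative to vehicle-treated cultures. Compound exposure was carried out in a genetically defined yeast strain deficient in DNA damage repair.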

[2] = NCI Yeast Anticancer Drug Screen. Data for the mec2-1 strain (AID 157); conditions: S. cerevisiae mec2-1 strain, at 50.0 µM, hits give high values
Method in brief: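 Mutant yeast (mec2-1) grown with compound; growth inhibition relative to vehicle control reported.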

[3] = NCI Yeast Anticancer Drug Screen. Data for the sgs1 mgt1 strain (AID 161);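 further: 0% = growth of cultures given vehicle only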; conditions: S. cerevisiae sgs1 mgt1 strain, at 50.0 µM, hits give high values
Method in brief: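 Percent growth inhibition was derived by comparing compound-exposed mutant yeast with vehicle-exposed cultures. The strain carries alterations in DNA damage repair.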

[4] = NCI Yeast Anticancer Drug Screen. Data for the cln2 rad14 strain (AID 165);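 further: 0% = growth equal to vehicle treated cultures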; conditions: S. cerevisiae cln2 rad14 strain, at 50.0 µM, hits give high values
Method in brief: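 Readout is yeast growth inhibition versus vehicle-treated controls, using a strain with cln2 and rad14 alterations exposed to compound.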

[5] = NCI Yeast Anticancer Drug Screen. Data for the bub3 strain (AID 167); conditions: S. cerevisiae bub3 mutant strain, at 50.0 µM, hits give high values
Method in brief: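 Readout: yeast growth inhibition, expressed relative to vehicle-only wells. The test organism is a mutant strain from a panel with lesions in DNA repair or checkpoint genes.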

[6] = NCI Yeast Anticancer Drug Screen. Data for the mlh1 rad18 strain (AID 175); conditions: S. cerevisiae mlh1 rad18 strain growth inhibition; at 50.0 µM; hits give high values
Method in brief: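 Genetically defined yeast (DNA repair-deficient) exposed to compounds; growth inhibition determined relative to vehicle.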

Structure (SMILES)	growth inhibition [1]	growth inhibition [2]	growth inhibition [3]	growth inhibition [4]	growth inhibition [5]	growth inhibition [6]
COc1ccc(/C=C(\Cl)c2ccc(OC)cc2)cc1	-2.9%	3.8%	-26.6%	-18.1%	5.6%	-26.8%
CCCCNc1ncnc2c1cnn2C	-3.2%	18.9%	-28.2%	-11.9%	-7.1%	-4.3%
CCN(CC)C(=O)Cc1[nH][nH]c(=O)c1C(=O)N(CC)CC	-31.9%	2.45%	-42.9%	-7.6%	-28.6%	-41.3%
Nc1cccc(CNC(=O)COc2ccc(Cl)cc2C(=O)O)c1	-0.9%	14%	-2.7%	-7.6%	18.4%	10.4%
Cc1nc(-c2nc(C)c(C(=O)NNC(=O)C[n+]3ccccc3)s2)sc1C(=O)NNC(=O)C[n+]1ccccc1	21.9%	10.6%	52%	-20.9%	0.2%	14.4%
N#CC(C#N)c1c(F)c(F)c(C(F)(F)F)c(F)c1F	10.4%	-4.6%	34.9%	-8.95%	-9.9%	-0.65%
CCOC(=O)CCC1(C(=O)OCC)CCCC1=O (stereo unspecified)	-12.9%	-21.3%	-27.4%	-9.7%	10.6%	-19.3%
CN(C)S(=O)(=O)c1cccc2ccccc12	3.35%	7.85%	-7.35%	-6.9%	2.45%	-8.65%
CCO[Si](C)(CCC#N)OCC	6.05%	-64%	-12.7%	30.9%	-31.6%	4.75%
CC(=O)OC1C(C2COCO2)OCOC1C1COCO1 (stereo unspecified)	-3.3%	-7.15%	3.5%	-16.6%	-6.65%	-18%
O=C(C(=O)c1ccccc1)c1ccccc1	9.35%	-0.75%	11.7%	-22.1%	9.9%	-1.15%
N=C(N)SCC(=O)c1ccc([N+](=O)[O-])cc1	-6.65%	4.95%	1.35%	-0.4%	3.85%	5.8%
COC(=O)CC1(C)[C@H](O)[C@H]2OC(C)(C)O[C@H]2[C@@H]1O (stereo partly specified)	7.7%	-10.6%	-18.2%	-3.25%	-7.5%	38.2%
CCN(CC)CCOC(=O)c1ccc(NC(=O)Nc2ccccc2[N+](=O)[O-])cc1	19.4%	5.5%	19.1%	16.6%	15.6%	14.8%
CSc1nc2ccc(N=Cc3ccccc3O)cc2s1	-25.5%	-8.25%	-5.7%	-12.6%	17.7%	-13.4%
CCC(=O)C(C)C(=O)CCC(=O)Nc1cc(Cl)ccc1Cl (stereo unspecified)	21.4%	18.5%	18.6%	20.2%	18.1%	19.6%
O/N=C1\CC2(N3CCOCC3)CCC1(Cc1ccccc1)CC2	36%	52.6%	60.2%	55.6%	38.8%	49.4%
O=C(C[n+]1cccc(Cl)c1)c1ccccc1	-3.55%	7.9%	7.9%	-9.7%	-4.85%	-0.5%
C=CCOCc1ccc(C(C)(C)CC(C)(C)C)cc1	-5.25%	13.5%	8.6%	-75.5%	16.1%	15.7%
Cc1cc2sc(C)[n+](CCCOS(=O)(=O)[O-])c2cc1C	-22.6%	-23.9%	-40%	36.3%	-0.95%	-35.9%
Clc1ccc(CSc2cnnc(SCc3ccc(Cl)c(Cl)c3)c2SCc2ccc(Cl)c(Cl)c2)cc1Cl	1.2%	5.15%	3.9%	-5.9%	-0.8%	17.1%

Structure (SMILES)	growth inhibition [1]	growth inhibition [2]	growth inhibition [3]	growth inhibition [4]	growth inhibition [5]	growth inhibition [6]
O=C1c2scnc2-c2nccc3c2c1nc1ccccc13	60.3%	75.5% (active)	66.8%	53.2%	80.9% (active)	74.9% (active)
O=C1c2cc([N+](=O)[O-])cc3cc([N+](=O)[O-])cc(c23)C(=O)N1CCNCCNCCNCCN1C(=O)c2cc([N+](=O)[O-])cc3cc([N+](=O)[O-])cc(c23)C1=O	85.1% (active)	90.4% (active)	91.5% (active)	90.8% (active)	89% (active)	86.1% (active)
CC1=NN(C(=O)c2cccnc2)C(=O)C1N=Nc1ccc(S(=O)(=O)N=C(N)N)cc1 (stereo unspecified)	4.8%	-14.6%	-12.4%	-6.5%	0%	-21.9%
N#Cc1c2c(c(=O)n3c1[nH]c1ccccc13)CCCC2	16.2%	5.35%	19.8%	7.95%	18.4%	18.5%
COc1ccccc1/C=N/N1C(=O)C2C3C=CC(O3)C2C1=O (stereo unspecified)	2.35%	9.8%	0.1%	0.15%	3.45%	14.5%
O=c1[nH]cc(Cl)cc1[N+](=O)[O-]	10.8%	3.95%	-1.4%	2.3%	-17.8%	1.7%
COc1cccc(/C(CC(O)(C(F)(F)F)C(F)(F)F)=N\N(C)C)c1	-30.6%	-9.9%	-8.7%	-38.2%	1.5%	-25.2%
CCSC(SCC)C(NC(C)=O)C(O)C(O)COC(=O)c1ccccc1 (stereo unspecified)	6.05%	17.3%	17.4%	12%	1.35%	25.2%
[O-][n+]1c2ccccc2[n+]([O-])c2cc(O)ccc21	20.4%	-4.05%	12.7%	-1.3%	17.1%	50.8%
CC1(C)CC(C)(C)CC(O)(C2(O)CC(C)(C)CC(C)(C)C2)C1	-0.95%	0.35%	-2.7%	-3%	-5.4%	9.2%
O=C1CN(C=C2C(=O)NC(=O)NC2=O)C(=S)N1	-53.8%	-23.7%	-43%	-36.7%	-22.3%	-71.2%
Nc1nnc(CCCCCCCc2nnc(N)o2)o1	-6.25%	12.6%	3.45%	7.5%	6.85%	13.2%
CCCCCCCCC/C=C1\CCC(CN2CCOCC2)C1=O (stereo unspecified)	89% (active)	92.8% (active)	90.3% (active)	89.6% (active)	88.8% (active)	88% (active)
CC(C)(C)NC(=O)Oc1ccc2ccccc2c1	1.75%	-14.6%	-6%	-84.9%	10.3%	-15.7%
O=C(c1ccccc1)c1oc2ccc(Br)cc2c1-c1cnn(-c2ccccc2)c1	29.2%	-9.5%	11.9%	15.1%	-3.85%	22.1%
COC(=O)C(CC(=O)Nc1ccc(Cl)c(Cl)c1)C(=O)C(=O)NC1C2CC3CC(C2)CC1C3 (stereo unspecified)	-3.15%	13.8%	-14.1%	7.8%	-8.65%	-9.05%
CC(=O)NC1C(OC(C)C(=O)NC(C)C(=O)NC(CCC(=O)NCCCCCNc2ccc([N+](=O)[O-])c3[nH]c4ccccc4c(=O)c23)C(N)=O)C(O)C(CO)OC1(C)OCc1ccccc1 (stereo unspecified)	13%	13.1%	27.2%	23.9%	19.9%	32.9%
O=C(O)/C=C/C(=O)Nc1cccc(C(F)(F)F)c1	-3.5%	0.35%	-17.5%	-6.85%	-15.7%	-9.7%
COC(=O)C(=C(C)C)S(=O)c1ccccc1 (stereo unspecified)	-9.85%	1.4%	-3.55%	-16%	-13.6%	3.45%
COC(=O)C(=O)C(C(=O)C=C(C)C)C(=O)C(=O)Nc1cc(C(F)(F)F)ccc1Cl (stereo unspecified)	-3%	-1.4%	6%	-57.1%	1.15%	-10.8%
